Screening data (PubChem BioAssay)
Sm TGR inh: inhibitors of Schistosoma mansoni thioredoxin glutathione reductase; 360,000 tested, 3% active; purified TGR, DTNB reduction, TNB absorbance 405 nm; Q962Y6; Potency, µM (titrated, usually from 114 µM), inactives show at the top dose activity change, negative = inhibition, actives largely listed as inhibitors; further: potency means the concentration at half of the fitted maximal effect; on the % scale 0 is the no-effect control and ±100 the full control effect; nearly all actives have a fitted effect of over 60% in size
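Kinetic colorimetric format: TGR-catalysed, NADPH-driven DTNB reduction monitored via TNB absorbance. Enzyme dispensed at 20 nM; compound exposure 15 min at room temperature before reaction start.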
Pf growth 48h: inhibits P. falciparum growth in the first generation, 48 h; P. falciparum luciferase growth in erythrocytes, 48 h; Potency, µM (highest dose often 28.7 µM), for inactives: at the highest dose activity change, negative = inhibition, actives largely listed as inhibitors; 310,000 tested, 5.9% active; AID 504832; further: potency means the concentration at half of the fitted maximal effect; on the % scale 0 is the no-effect control and ±100 the full control effect
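Compounds are pin-transferred into medium, infected erythrocytes (2% hematocrit, 0.1% parasitemia final) are added, and plates sit one parasite generation at 37 C in 5% CO2. Detection reagent is then added and luminescence measured.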
Shiga toxin inh: blocks Shiga toxin action in Vero cells | 290,000 tested, 9.2% active | Vero cells, Shiga toxin protein synthesis inhibition reporter | inhibition, % at 38.7 µM | AID 2315; in the data active means inhibition mostly above about 28%, no sharp cut-off; inactive means mostly below about 43%; further: 0% is about no effect
Cycloheximide cs: counter-screen hit for Shiga toxin inhibitors, cycloheximide; 300,000 tested, 12% active; max response, %; cell reporter, cycloheximide protein synthesis inhibition counterscreen; in the data active means max response mostly above about 13%, no sharp cut-off; inactive means mostly below about 14%; further: read at 38.3 µM for the half of the compounds with a filed dose; 0% is about no effect
Pf growth 96h: P. falciparum growth inhibition at 96 hours | P. falciparum luciferase reporter growth, 96 h | Potency, µM (highest dose often 28.7 µM), for the others: at the top dose activity change, negative = inhibition, usual class: inhibitors | AID 504834 | 320,000 tested, 6.9% active; further: potency means the concentration at half of the fitted maximal effect; on the % scale 0 is the no-effect control and ±100 the full control effect
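P. falciparum expressing integrated firefly luciferase, in erythrocytes at 2% hematocrit, 0.05% parasitemia, incubated with compounds 96 h at 37 C, 5% CO2. Growth inhibition read as loss of luminescence; two-generation exposure targets delayed-death apicoplast inhibitors.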
NS1 function inh: influenza NS1 inhibition. AID 2326. 270,000 tested, 0.4% active. Potency, µM (doses to about 46.1 µM), for inactives: at the top dose activity, positive = more growth; calls by dose curve; further: potency means the concentration at half of the fitted maximal effect; actives are rising curves; nearly all actives have a fitted effect of over 50% in size
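Growth recovery, yeast-based: influenza A NS1 expressed in S. cerevisiae causes slow growth, and suppressors are detected by OD600. The parent strain without NS1 is used as positive control.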
An asterisk follows results filed as active; ? = inconclusive; / = no result shown; [ ] = dose if it differs, or a comment. Rows were chosen to be rich in hits. Some 21% of all compounds tested hit in one or more screens of this group. Unless noted, the call rests on the fitted dose curve; in most records, active means well fitted curve in the direction sought with a large enough effect; inconclusive means small, poorly fitted or top-dose-only effect, or another doubt; inactive means no such curve, though single readings can be large; an effect the other way counts as inactive or inconclusive.

SMILES	Sm TGR inh	Pf growth 48h	Shiga toxin inh	Cycloheximide cs	Pf growth 96h	NS1 function inh
CCOc1ccccc1NC(=O)c1cccc(N2C(=O)CCC2=O)c1	?	0.0%	-5.4	-2.4	2.0%	4.8%
Cc1ccc(S(=O)(=O)CCC(=O)N2CCN(c3ccc([N+](=O)[O-])cc3)CC2)cc1	0.0%	16.7%	4.7	14.5	16.6%	1.2%
CCN(CC)CCNC(=O)C(=O)NCC(c1cccnc1)N1CCN(c2ccccc2)CC1 (stereo unspecified)	-9.9%	/	/	/	/	/
CC(=O)Nc1ccc(C(=O)OCC(=O)NC2CCCCCCC2)cc1	1.4%	5.0%	12.8	16.8	-23.0%	/
COC(=O)c1ccccc1NC(=O)N1CCc2ccc(NC(=O)c3ccccn3)cc2C1	12.0%	?	-4.9	-1.3	?	2.5%
Cc1ccccc1-c1nc(S(=O)(=O)c2ccc(Br)cc2)c(NCc2cccnc2)o1	-9.6%	13.1µM*	16.5	7.7	/	18.0%
O=C(Nc1cccnc1)c1ccco1	-0.9%	/	40.1	0.8	38.1%	-9.6%
Cc1cc(NC(=O)c2ccc(NC(=O)C(C)Oc3ccccc3)cc2)no1 (stereo unspecified)	-10.0%	6.57µM*	1.4	9.3	/	-1.5%
COc1cc2c(cc1OC)C1Cc3ccc(OC)c(OC)c3CN1CC2 (stereo unspecified)	2.3%	1.31µM*	-9.7	-5.6	?	-5.7%
Cc1ccc(N(Cc2cccs2)C(=O)C(C)Oc2ccc(Cl)c(C)c2)cc1 (stereo unspecified)	-1.3%	/	/	/	/	/
O=C(CN1C(=O)NC(Cc2c[nH]c3ccccc23)C1=O)Nc1ccc(Br)cc1F (stereo unspecified)	-14.1%	?	/	/	-2.7%	/
CC(=O)c1ccc(OC(=O)Cc2cccc3ccccc23)cc1	10.4%	0.0%	-9.3	-3.3	0.8%	-38.8%
COC(=O)C1=C(c2cccc(OCc3ccccc3)c2)C[C@@H]2CC[C@H]1N2C(=O)NCCCOC(C)C	-0.5%	?	/	/	?	/
C1=C(c2ccc(-c3ccccc3)cc2)Nc2ncnn2C1c1ccco1 (stereo unspecified)	22.4µM*	6.8%	92.1*	30.8*	19.3%	-78.1%
CN(Cc1cnc2nc(N)nc(N)c2n1)c1ccc(C(=O)N[C@@H](CCC(=O)O)C(=O)O)cc1	/	0.0426µM*	/	/	1.69µM*	-6.6%
Cc1ccc(C(=O)NC=C(Cl)Cl)cc1	-1.5%	20.3%	84.0*	26.4*	/	-8.7%
CCOc1ccccc1CNc1nc2nc(C)c(CC(=O)OC)c(=O)n2[nH]1	-0.2%	/	/	/	/	/
CC(C)(C)c1ccc(NC(=O)Nc2ccc(F)cc2)cc1	/	?	68.4*	42.0*	-30.0%	-4.1%
Cc1c(C=O)c2cc(OCc3ccccc3)ccc2n1C	1.6%	10.0%	70.2*	38.6*	?	-32.4%
O=C(Nc1ccc(NC(=O)c2ccco2)nc1)c1cccnc1	-18.2%	350.4%	53.5*	20.8	-9.7%	8.0%
Nc1cc(=O)n(Cc2ccccc2)c(=O)n1-c1ccc(Cl)cc1	17.9%	10.4µM*	-7.7	-2.1	?	5.2%
Fc1ccccc1C1c2cccn2CCN1C(=S)Nc1ccc(Br)cc1 (stereo unspecified)	-25.2%	-14.3%	-8.1	-1.8	-5.7%	14.5%
Cc1ccccc1OCc1csc(N)n1	8.8%	45.2%	32.9	15.9*	43.2%	6.9%
CCC(C)N(C(=O)CSc1nnc2ccccn12)C1CCS(=O)(=O)C1 (stereo unspecified)	0.6%	-15.7%	/	/	12.8%	/
COCc1cc(C)nc2sc(C(=O)Nc3cc(C)ccc3F)c(N)c12	-4.4%	/	/	/	/	/
SMILES	Sm TGR inh	Pf growth 48h	Shiga toxin inh	Cycloheximide cs	Pf growth 96h	NS1 function inh
O=C(CCN1CCOCC1)NCC(=O)Nc1ccc(Br)cc1C(=O)c1ccccc1	-7.9%	11.3%	-17.4	-1.1	13.1µM*	-1.3%
O=C(OCc1nnc(-c2ccc(Cl)cc2)o1)c1ccncc1	3.2%	12.9%	20.8	5.1	3.4%	-64.5%
Cc1ccc(-c2nnc(Nc3cccc(O)c3)c3ccccc23)cc1S(=O)(=O)N1CCCCC1	-19.4%	/	/	/	/	/
COc1ccc(N2CCN(c3ccc(-c4nc(-c5cccc(C)c5)no4)cc3[N+](=O)[O-])CC2)cc1	4.1%	/	/	/	/	/
O=C(c1ccc2c(=O)n3c(nc2c1)CCCCC3)N1CCN(C(c2ccccc2)c2ccccc2)CC1	-14.8%	/	-2.3	-2.2	1.85µM*	10.7%
CC1CCN(C(=O)CN(c2ccc3c(c2)OCCO3)S(=O)(=O)c2ccccc2)CC1	11.0%	?	53.8*	35.7*	-8.4%	9.8%
Cc1nn(C)c(=O)n1N(C)c1ncc(C(F)(F)F)cc1Cl	-0.2%	-19.2%	-1.5	-0.4	22.4%	/
CC(C)=CCOc1ccc2ccc(=O)oc2c1	-7.1%	60.7%	34.5*	20.6*	113.3%	-6.3%
CN(C(=O)c1ccc2c(=O)n3c(nc2c1)CCCCC3)c1ccccc1Cl	10.9%	-0.8%	24.3	18.9*	-9.7%	-4.1%
CCOc1ccc(C(=O)Nc2cc(C)on2)cc1OCC	6.4%	11.7µM*	-3.3	5.5	-5.5%	-5.6%
COc1ccc(NC(=O)c2nnn(Cc3ccccc3C)c2N)c(OC)c1	5.5%	/	/	/	/	/
CCSc1ccc([C@@H]2[C@@H]3C(=O)N(C)C(=O)[C@@H]3[C@]3(C(=O)OC)CCCCN23)cc1	?	8.28µM*	/	/	?	/
CN(CC1CCOCC1)C(=O)CC1C(=O)NCCN1Cc1cccc(Oc2ccccc2)c1 (stereo unspecified)	39.8µM*	?	-2.1	-2.2	?	1.7%
C=CCSc1nc2c(cnn2-c2ccccc2)c(=O)n1N	-4.0%	173.2%	62.8*	53.3*	221.1%	-39.7%
O=C(NN=C(Cc1ccccc1)Cc1ccccc1)c1ccncc1	14.4%	13.1%	20.9	8.0*	?	-1.8%
CCOC(=O)/C(=C\c1cccnc1)C(=O)c1cc(C(C)=O)c(Nc2ccccc2)s1	20µM*	?	-35.6	-13.6	/	-134.3%
CCN(CC)CCNC(=O)c1ccc(NC(C)=O)cc1	8.4%	10.5%	8.0	-0.1	3.2%	-4.2%
Fc1ccc(/C=C\c2nccc3c2[nH]c2ccccc23)cc1	/	?	45.0	13.1	35.2%[5.75 µM]	-3.9%
Cc1nnc(-c2ccccc2)c(=O)n1/N=C/c1c(O)ccc2ccccc12	-0.6%	?	-8.2	-6.0	4.15µM*	-48.1%
